PubChem BioAssay (EPA / NIEHS)
“And” between values parts separate entries of the source, which are not always exact repeats. Equal values may be shown once. The source holds several records for some structures; these can differ, active in one and inactive in another. The source made the active and inactive calls. How the source made its calls: active means hit-call score of the fitted dose curve at least 0.9, where 1 is the maximum; inactive means score below 0.9.

read-out: Interleukin-8 (IL8), CXCL8 (gene 3576); experiment: BSK_BF4T_IL8: BioMAP Diversity Plus: BF4T Assay for Interleukin-8 (IL8) Biomarker Activity (AID 2284263); settings: primary human bronchial epithelial cells with fibroblasts
Procedure: BSK_BF4T is a cell-based, multiplexed-readout assay that uses bronchial epithelial cells and dermal fibroblasts, a human vascular primary cell, with measurements taken at 24 hours after chemical dosing in a microplate: 96-well plate.BSK_BF4T_IL8 is an assay component measured in the BSK_BF4T assay. It measures IL-8 antibody related to regulation of gene expression using ELISA technology.Data from the assay component BSK_BF4T_IL8 was analyzed at the endpoint, BSK_BF4T_IL8, in the positive analysis fitting direction relative to DMSO as the negative control and baseline of activity. Using a type of binding reporter, gain or loss-of-signal activity can be used to understand protein changes. To generalize the intended target to other relatable targets, this assay endpoint is annotated to the 'cytokine' intended target family, where the subfamily is 'interleukins'.
The levels of cell surface (or secreted, indicated by the prefix "s") biomarker endpoints were measured by ELISA. Overt cytotoxicity to cells in confluent adherent cultures (all systems other than the BT system) was assessed by measuring total protein levels using sulforhodamine B (SRB) staining in parallel cultures at the time of biomarker measurements, indicated as SRB endpoints. For proliferation assays for adherent cell types, individual cell types are cultured at sub-confluence and relative cell numbers quantified by SRB staining at time points optimized for each system (48 h: 3C and CASM3C systems; 72 h: BT and HDF3CGF systems; 96 h: SAg system). SRB was performed by staining cells with 0.1% SRB after fixation with 10% TCA and reading wells at 560 nm.Viability and proliferation of PBMC (T cells) was quantified by Alamar Blue reduction for the SAg and BT systems. For PBMC viability (referred to as PBMC Cytotoxicity within the assay endpoint names), cells were plated (75,000/well in a 96-well plate) and then chemical samples added for 1 h before addition of activators, SEB and TSST-1 (20 ng/mL final concentration each). Cells were incubated for 90 h. Then, Alamar Blue (20 uL/well) (Invitrogen, Cat DAL1100) was added for 6 h, and the plates were read with a fluorescence microplate reader at 546/580 nm (excitation/emission). For PBMC proliferation, cells were plated and activated as above but incubated for only 16 h prior to addition of Alamar Blue. Plates were read after 6 h.

| SMILES | AC50 | outcome |
| --- | --- | --- |
| CNS(=O)(=O)C(F)(F)C(F)(F)C(F)(F)C(F)(F)C(F)(F)C(F)(F)C(F)(F)C(F)(F)F | 46.3 µM (active) | inactive |
| O=C(O)C(F)(F)C(F)(F)C(F)(F)OC(F)(C(F)(F)F)C(F)(F)F | – | inactive |
| O=S(=O)(OCC(F)(F)F)C(F)(F)C(F)(F)C(F)(F)C(F)(F)F | – | inactive |
| O=S(=O)(O)CCC(F)(F)C(F)(F)C(F)(F)C(F)(F)F | – | inactive |
| OCC(F)(F)C(F)(F)C(F)(F)C(F)(F)C(F)(F)C(F)(F)C(F)(F)C(F)(F)CO | – | inactive |
| C=CC(=O)OCC(F)(F)C(F)(F)C(F)(F)COC(=O)C=C | 10.8 µM (active) | inactive |
| FC(F)(F)C(F)(F)C(F)(F)C(F)(F)C(F)(F)C(F)(F)C(F)(F)CCI | – | inactive |
| OCCCCC(F)(F)C(F)(F)C(F)(F)C(F)(F)F | – | inactive |
| CN(C(=O)C(F)(F)C(F)(F)C(F)(F)F)[Si](C)(C)C | – | inactive |
| C=CC(=O)OCCC(F)(F)C(F)(F)C(F)(F)C(F)(F)F | – | inactive |
| C=C(C)C(=O)OCC(F)(F)C(F)(F)C(F)(F)C(F)F | – | inactive |
| OCCCC(F)(F)C(F)(F)C(F)(F)C(F)(F)C(F)(F)C(F)(F)C(F)(F)C(F)(F)F | 47.9 µM (active) and 24.3 µM (active) | – |
| NC(=O)C(F)(F)C(F)(F)C(F)(F)C(F)(F)C(F)(F)C(F)(F)C(F)(F)F | – | inactive |
| O=S(=O)(O)CCC(F)(F)C(F)(F)C(F)(F)C(F)(F)C(F)(F)C(F)(F)C(F)(F)C(F)(F)F | – | inactive |
| O=C(O)C(F)(F)C(F)(F)C(F)(F)OC(F)(F)F | 0.218 µM (active) | inactive |
| FC(F)(F)C(F)(F)C(F)(F)CC1CO1 (stereo not given) | – | inactive |
| CCOC(=O)CC(=O)C(F)(F)C(F)(F)F | – | inactive |
| OCC(O)CC(F)(F)C(F)(F)C(F)(F)C(F)(F)C(F)(F)C(F)(F)C(F)(F)C(F)(F)F (stereo not given) | – | inactive |

| SMILES | AC50 | outcome |
| --- | --- | --- |
| NCC(F)(F)C(F)(F)C(F)(F)C(F)(F)C(F)(F)C(F)(F)C(F)(F)C(F)(F)F | – | inactive |
| NC(O)(C(F)(F)F)C(F)(F)F | – | inactive |
| CO[Si](C)(CCC(F)(F)C(F)(F)C(F)(F)C(F)(F)C(F)(F)C(F)(F)F)OC | – | inactive |
| NC(=O)C(F)(F)C(F)(F)C(F)(F)C(F)F | – | inactive |
| O=C(Cl)C(F)(F)C(F)(F)C(F)(F)C(F)(F)C(F)(F)C(F)(F)C(F)(F)F | – | inactive |
| C[Si](Cl)(Cl)CCC(F)(F)C(F)(F)C(F)(F)C(F)(F)C(F)(F)C(F)(F)F | – | inactive |
| OCC(O)CC(F)(F)C(F)(F)C(F)(F)C(F)(F)F (stereo not given) | 0.22 µM (active) | inactive |
| O=C(O)CCC(F)(F)C(F)(F)C(F)(F)F | – | inactive |
| OCC(F)(F)C(F)(F)C(F)(F)C(F)(F)C(F)(F)C(F)(F)CO | – | inactive |
| O=C(Cl)C(F)(F)C(F)(F)C(F)(F)C(F)(F)C(F)(F)C(F)(F)F | – | inactive |
| O=C(O)C(F)(F)C(F)(F)C(F)(F)C(F)(F)C(F)(F)C(F)(F)C(F)F | – | inactive |
| O=S(=O)(Cl)C(F)(F)C(F)(F)C(F)(F)C(F)(F)C(F)(F)C(F)(F)C(F)(F)C(F)(F)F | – | inactive |
| C=CC(=O)OCC(F)(F)C(F)(F)C(F)(F)C(F)(F)C(F)(F)C(F)(F)C(F)(F)C(F)F | – | inactive |
| O=C(O)C(F)(F)C(F)(F)C(F)(F)C(=O)O | – | inactive |
| NS(=O)(=O)C(F)(F)C(F)(F)C(F)(F)C(F)(F)C(F)(F)C(F)(F)F | – | inactive |
| CCN(CCO)S(=O)(=O)C(F)(F)C(F)(F)C(F)(F)C(F)(F)C(F)(F)C(F)(F)C(F)(F)C(F)(F)F | – | inactive |
| NC(=O)C(F)(F)C(F)(F)C(F)(F)F | – | inactive |
| O=C(O)CCC(F)(F)C(F)(F)C(F)(F)C(F)(F)C(F)(F)C(F)(F)C(F)(F)F | – | inactive |
